This passage reports growth inhibition results from PubChem BioAssay (NCI).

The panel holds about 79,000 compounds, 15% with a hit somewhere; the sample as a whole holds those more often. A number with no mark means an inactive call. No stated cut-off is given here; in the data, active means growth inhibition above about 70%; inactive means the rest.

The assay can be described thus: NCI Yeast Anticancer Drug Screen. Data for the rad18 strain (AID 177). Conditions: S. cerevisiae rad18 mutant growth inhibition; at 1.2 µM; stronger effect = higher value. The procedure, abridged: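 DNA-repair-defective yeast; compound treatment; growth inhibition scored against vehicle.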
In the case of `CN(C)CC(CN(C)C)C(=O)/C=C/c1ccc(Cl)cc1Cl`, the growth inhibition is -4%.
Next, `c1ccc2c(c1)ccn2CCc1c[nH]c2ccccc12`: -42%; `Cc1ccccc1NC(=O)c1c(C)oc2c1C(=O)c1ccccc1C2=O`: -23%; `CC(C)OC(=O)NNc1c(Cl)cc(Cl)cc1Cl`: 0%.
Then `CCC(OC(C)=O)C1CC(C(C)C)CCC1C` (stereo unspecified), with 2%; and `O=S(=O)(c1cccc(C(F)(F)F)c1)N1c2ccccc2-n2cccc2C1c1cccnc1` (stereo unspecified), with -7%; and `c1ccc(-c2cc(C3CO3)c3ccccc3n2)cc1` (stereo unspecified), with 2%.
Then `COc1ccc(/C=C2\SC(=S)N(/C=C3\C(=O)N(c4ccccc4)N=C3C)C2=O)cc1OC`, with 5%; and `CC1=CC(=C(c2ccc(N)c(C)c2)c2ccc(N)c(C)c2)C=CC1=N`, with 2%; and `CC1C(c2ccccc2)SC(=N)N1C` (stereo unspecified), with -1%.
Take `CC(/C=C/c1ccc([N+](=O)[O-])o1)=N/N1CC(CN2CCOCC2)OC1=O` (stereo unspecified): the growth inhibition is 24%.
Next, `C=CC(C)(C)N1C(=O)C(C(C)=O)=C(O)C1Cc1c[nH]c2ccccc12` (stereo unspecified): 0%.
`O=C1c2cccc3cccc(c23)C(=O)N1CCNCCN1C(=O)c2cccc3cccc(c23)C1=O`: the growth inhibition is -3%.
For `Cc1ccc([N+](=O)[O-])c2c(NCCC[N+](C)(C)[O-])c3ccccc3nc12`, the growth inhibition was 22%.
Then `COC(=O)C(Cc1c[nH]c2ccccc12)N1CN(C)c2ccccc2C1=O` (stereo unspecified), with -8%; and `O=C(/N=N/C(=O)Oc1ccccc1)Oc1ccccc1`, with -44%.
